High-throughput results (PubChem BioAssay)
Only a selection was taken, and hits are over-represented in it overall.
Pf Dd2 inh: qHTS Primary assay for Inhibitors of Plasmodium falciparum Dd2 growth in vitro. P. falciparum Dd2 growth, SYBR Green, 72 h. Potency, µM (titrated, usually from 28.9 µM), hits mostly inhibitors. 120,000 compounds, 4.3% hits. AID 1347417, 2020; active means well fitted inhibition curve with a large enough effect; further: nearly all actives have a fitted effect of over 65% in size
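Infected erythrocytes (Dd2, 0.3% parasitemia, 2.5% hematocrit final) are added to compound in RPMI-1640/Albumax II medium, grown 72 h at 37C in low oxygen, then lysed with saponin/Triton-X containing SYBR Green and read by fluorescence.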
A number is an active result; i = inactive; [ ] = another dose, or the depositor's remark.

SMILES	Pf Dd2 inh
COc1cccc(NC(=O)Cn2c(=O)n(Cc3ccc(C(=O)NCc4ccc(C)cc4)cc3)c(=O)c3ccccc32)c1	i
COCc1cc(=O)n(CC(=O)Nc2cc(F)ccc2F)c(N2CCOCC2)n1	i
Cc1cc(C)cc(NC(=O)c2cc(S(=O)(=O)N3CCCCC3)c[nH]2)c1	i
Cc1noc(C)c1CC(=O)N1CCCn2ccnc2C1c1ccccc1 (stereo not drawn)	i
Cc1noc(C)c1-c1cc2cc(CN(C)C)oc2c(-c2ccc([S+](C)(=O)[O-])cc2)n1	8.9µM
CN(CC[C@H]1CN(C(=O)c2ccnc(Cl)c2)CC[C@H]1CC(=O)O)c1ccccc1	i
CNC(=O)N1CCC(Cc2ncc(C)n2CCOC)C1 (stereo not drawn)	i
COc1ccccc1CN(Cc1ccccc1OC)C[C@@H]1C=C(C)[C@H](Cc2nc3c(C)cccc3[nH]2)C[C@H]1C(C)C	i
CCc1ccc(CNC(=O)CCc2conc2-c2cccc(C)c2)cc1	i
O=C(CN1CCn2nc(CO)cc2C1)N1CCOc2ccccc21	i
OCC1(Cc2cccc(Cl)c2)CCCNC1 (stereo not drawn)	11µM
COc1ccc(C2Cn3nnc(C(=O)Nc4cc(C)ccc4F)c3CO2)cc1 (stereo not drawn)	11µM
Cc1cc(C[C@@H]2COC[C@@H]2NC(=O)c2cnn(-c3ccccc3)c2)on1	i
Cn1c(=O)c2c(nc(SCC(=O)Nc3ccc(F)cc3F)n2Cc2ccccc2)n(C)c1=O	i
C[S+](=O)([O-])N1Cc2ccccc2CC2(CCCN(CC3CCNCC3)C2)C1 (stereo not drawn)	i
COC(=O)c1ccc2nc(CO[C@H]3CN(C4CCC4)C[C@H]3F)[nH]c2c1	i
CC(C)N[C@H]1C[C@@H](Cc2cc(-c3ccccc3)on2)C1(C)C	i
Cc1cnc(CCNC(=O)c2cnccn2)n1CC1CC1	i
COCC(=O)N1CCN(C(=O)CSCC(=O)O)C[C@H]1C(=O)N[C@H]1CCCNC1=O	i
O=C(NCC(F)(F)F)c1ccc2c(c1)C1(CCN(CC3CC3)C1)CN2Cc1ccccc1 (stereo not drawn)	i
COc1ccc(C(=O)N2CCC(C3CCN(S(C)(=O)=O)CC3)C2)c(C)c1 (stereo not drawn)	i
CN1C[C@@H](NS(=O)(=O)c2ccccc2)C[C@H]1c1nc(-c2cnccn2)no1	i
COC(=O)c1ccc2nc(CO[C@H]3CN(Cc4ccc5ccccc5n4)C[C@H]3F)[nH]c2c1	8.9µM
Cc1ccccc1Cn1c2ccccc2c2cnn(CC(=O)NC3CCCCCC3)c(=O)c21	i
COc1cccc(-c2ccc3c(N)c(C(=O)Nc4cc(F)ccc4F)sc3n2)c1	i[5.79 µM]
SMILES	Pf Dd2 inh
CCOc1ccc(C(=O)Nc2cccc(-c3nnc4n3CCCC4)c2)cc1	1.58µM
CCn1cc(CN2CCCC(c3nc4c(C)cccc4[nH]3)C2)cc1C#N (stereo not drawn)	13µM
Cc1c(Cl)cccc1-n1ncc(C(=O)N2CCN(c3ncccn3)CC2)c1C1CCN(C(=O)OC(C)(C)C)CC1	i
COCCOCc1nc(C2CCN(C(=O)NC(C)C)CC2)no1	i
O=C(NCc1ccco1)c1ccc(Cn2c(SCc3ccccc3)nc3cccnc32)cc1	i
CN1CCN(Cc2nc(C3(O)CCN(C(=O)Nc4ccc(F)cc4)CC3)cs2)CC1	i
CNC(=O)[C@@H]1C[C@H](Oc2ccccc2)CN1C(=O)CCc1ccc(OC)cc1	i
O=C(c1ccon1)N1CCN(Cc2cnn3cccnc23)CC(O)C1 (stereo not drawn)	i
CN1C(=O)C2(CCN(Cc3ccnn3C)C2)c2ccccc21 (stereo not drawn)	i
O=C(N1CC(c2nnc(-c3ccncc3)o2)C2(CCOCC2)C1)C1(c2ccccc2)CC1 (stereo not drawn)	i
Cc1c(C#N)c2ccccc2n1CC(=O)NC1CCOC2(CCOCC2)C1 (stereo not drawn)	i
COc1ccc(N2C(=O)CCSC23C(=O)N(Cc2ccc(F)cc2)c2ccccc23)cc1Cl (stereo not drawn)	11µM
COc1ccc(CN2CCC3(CC2)CC(O)CCO3)cc1 (stereo not drawn)	i
CCn1cc(-c2ccc(Cl)cc2)cc1C(=O)NCCN1CCOCC1	i
COc1ccc(C(=O)N2CCC3(CCNC(=O)CC3)CC2)cc1F	i
COCCn1ncc(N2CCC(NC(=O)COc3ccc(F)cc3)CC2)cc1=O	i
COc1ccccc1Nc1ncc2c(n1)CCN(Cc1ccc(C)s1)C2	i
COC(=O)[C@@H](C)NC(=O)[C@H]1CN(S(=O)(=O)c2ccccc2)CCN1C(=O)N1CCOCC1	i
CCn1cc2nc(SCc3cccc(Cl)c3)n(Cc3ccc(C)cc3)c(=O)c2n1	i
COCC1(CNCc2c(C)noc2C)C[C@@H](O)[C@@H](O)C1 (stereo partly drawn)	i
CCC(C)C(=O)NCc1cc2c(nc1OC)CN(CCc1ccccn1)C2=O (stereo not drawn)	i
O=C(Nc1ccccc1)N1CCC(Oc2ccccc2-c2nc(-c3cnccn3)no2)C1 (stereo not drawn)	i
COc1ccccc1-c1cc(C(=O)NCc2ccnc(N)c2)c2c(c1)ncn2C	i
CCc1ccc(C(=O)c2cnc3ccc(F)cc3c2S(=O)(=O)c2ccccc2)cc1	11.2µM
CN1c2cc(C(=O)NCc3ccccc3Br)ccc2C(=O)N2CCCC21 (stereo not drawn)	i
SMILES	Pf Dd2 inh
CN(C)C(=O)N1CCCn2nc(CNC(=O)C(=O)c3ccco3)cc2C1	i
Cc1ccc(C)c(NC(=O)CN2C(=O)C3(SCC(=O)N3c3ccc(C)c(C)c3)c3ccccc32)c1 (stereo not drawn)	11µM
Cc1ccc(NC(=O)N2CCC3(CC2)SCC(=O)N3Cc2ccccc2)cc1	i
CCN1CCN(Cc2nc3cc(NC(=O)c4cccc([N+](=O)[O-])c4)ccc3n2CC)CC1	7.94µM
Cc1nc(-c2cccc(Cl)c2)n(CC(=O)Nc2cccc(C(C)C)c2)c(=O)c1CCO	5.01µM
O=C(NCc1ccncc1)c1ccc2c(c1)OCCN(c1cccc(OC(F)(F)F)c1)C2	i
Cc1cc(CN2CCc3nc(C(C)C)nc(-c4ccc(Cl)cc4)c3CC2)no1	8.91µM
O=C(c1cccs1)N1CCC(Cc2nc(C3CCOCC3)no2)CC1	i
COCCOC1CCOC2(CCN(C(=O)Cc3ccsc3)CC2)C1 (stereo not drawn)	i
COc1ccc(C(=O)c2cn(Cc3ccccc3OC)c3cc4c(cc3c2=O)OCO4)cc1	i
Cc1ccc(-c2cn3c(n2)CO[C@@H](CNS(C)(=O)=O)C3)cc1	i
Cc1oc2ncnc(N3CCCCC3)c2c1C(=O)Nc1cccc(F)c1	i
O=C(C1CCC(CO)CC1)N1CCC2(CCC(=O)N(C3CC3)C2)CC1 (stereo not drawn)	i
COC[C@H]1CCCN1Cc1cn(-c2ccccc2)nc1-c1ccc(OC)cc1F	10µM
CC(C)(C)c1noc(-c2nnn3c2COC(c2ccc(F)cc2)C3)n1 (stereo not drawn)	i
Cc1c(Cl)cccc1NC(=O)C(C)n1c(=O)cc(-c2ccccc2)c2c(C)nn(C)c21 (stereo not drawn)	i
O=C(c1ccccc1)N1CCC2(CC1)CC(N(Cc1ccccc1)C1CC1)CCO2 (stereo not drawn)	i
COc1ccc(C(=O)c2c(N)c(-c3nc(-c4ccc5c(c4)OCO5)cs3)c3ccccn23)cc1	i
CC(C)(C)CC(=O)N1Cc2[nH]cnc2C[C@H]1C(=O)NCc1ccccc1	i
Cc1ccc(NC(=O)N(Cc2ccc3c(c2)OCO3)C2CCN(Cc3ccccc3)CC2)cc1Cl	10µM
